A short description of assay [1]: reducers of endogenous Her2 protein level, primary screen, SKBR3 breast tumor cells, AlphaScreen, ATP viability (AID 461;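 active means Her2 level under about 52% in both replicate screens, with viability over 70% of control, limit read from the data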;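 on Her2 level: lower value means less Her2 protein in the cells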;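 on viability: percent of carrier control wells set as 100% viability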). The note with it: 18-24 h, measured here: SKBR3 viability, ATP luminescence, at 10 µM.
For assay [2], the target named is Receptor tyrosine-protein kinase erbB-2 (Homo sapiens) (UniProt P04626). Described as above. The note with it: 18-24 h, at 10 µM, stronger effect = lower value.
A short description of assay [3]: SK-BR-3 cell growth inhibitors, pilot screen, 24 h, human (AID 572;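 active means viability at or below 10% of carrier control in both of two separate runs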;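 further: compound exposure lasted between 18 and 24 h rather than exactly 24 h; 100% = carrier-treated control wells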). The settings on record: SK-BR-3 viability, CellTiter-Glo luminescence, at 10 µM, stronger effect = lower value.
The nature of assay [4]: HUVEC growth inhibition – cell-based, human, primary screen (AID 575;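 active means viability at or below 30% in both replicate assays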;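 further: 100% = median of untreated cell wells with 0.1% DMSO on each plate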). The note with it: HUVEC proliferation, CellTiter-Glo luminescence, 72 h; at 10 µM; stronger effect = lower value.
Assay [5] can be described thus: growth inhibitors of H69AR lung tumor, primary screen, human, duplicate replicates (AID 580;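 active means viability at or under a set limit in both replicates, limit being median viability minus 3 SD, cut at about 48% in these data, passing the limit was not always enough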;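 further: 100% = mean luminescence of untreated wells and 0% = no signal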). The settings on record: H69AR lung tumor cells viability, ATP luminescence, 72 h; at 10 µM; stronger effect = lower value.
Assay [6] in a line: reversal of MRP1-mediated doxorubicin resistance, pilot screen, H69AR cells, doxorubicin co-treatment (AID 601;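 active means viability loss from added drug above about 55%, and viability with drug at most 40%, in both replicates, limit read from the data, passing the limit was not always enough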). The settings on record: CellTiter-Glo, 72 h, at 10 µM; for differential viability (reversal): stronger effect = higher value.
Assay [7] is described as follows: 384-well plate pilot, post-Golgi transport modulator project, inhibition of yeast transport mutant growth (AID 636; in the data active means inhibition above about 31%). The note with it: absorbance 615 nm, about 18 h, stronger effect = higher value.
Assay [8] in a line: growth suppression of yeast trafficking mutant, preliminary HTS, modulators of trafficking downstream of Golgi apparatus project, 1536-format plate, OD 615 nm (AID 637; in the data active means inhibition above about 30%). The note with it: yeast transport mutant growth, absorbance 615 nm, 18 h; stronger effect = higher value.
A short description of assay [9]: OD615 S. cerevisiae growth inhibition, permissive medium, pilot counter-assay, permissive growth control for S. cerevisiae lifespan shortening project (AID 705;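 active means growth inhibition above 25% in both replicates, a cutoff set 3 SD above the mean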). The note with it: OD615, 24 h, at 10 µM, stronger effect = higher value.
A short description of assay [10]: Restrictive medium S. cerevisiae growth inhibition, OD615, pilot screen of yeast lifespan reduction project, restrictive growth control (AID 706;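 active means growth inhibition above a set limit, 3 SD over mean compound inhibition, in both replicates, cut at about 43% in these data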;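 further: modified DeaD lifespan yeast strain shifted to restrictive glucose medium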). The settings on record: OD615, 48 h, at 10 µM, stronger effect = higher value.
Assay [11] in a line: viability gain of MRP-1-high H69AR cells under doxorubicin, pilot screen, MRP-1 activator project, CellTiter-Glo, duplicate (AID 807;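 active means viability increase at or above a cutoff of the median across tested compounds plus 3 SD, cut at about 8.5% in these data, passing the limit was not always enough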;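 further: compound pretreatment 18-22 h then 72 h combined with doxorubicin; 0% = doxorubicin alone and 100% = vehicle without doxorubicin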). The settings on record: H69AR viability with doxorubicin, CellTiter-Glo luminescence; at 10 µM; stronger effect = higher value.
Assay [12] in a line: growth suppression of beta-catenin knockout HCT116, pilot screen, human colon tumor cells (AID 823).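 Further: 0% = wells killed by 20 µM Hyamine and 100% = untreated DMSO cell wells.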 The note with it: CellTiter-Glo, 60 h, at 10 µM, stronger effect = lower value.
Assay [13] is described as follows: growth suppression of PTEN-deleted HCT116, pilot screen, cell-based, HCT116 clonal line, CellTiter-Glo (AID 824;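 active means viability at or below 27.92% in each of two runs, the all-compound median minus 4 SD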;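 further: 0% = 20 µM Hyamine control and 100% = vehicle cell control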). The settings on record: 60 h, at 10 µM, stronger effect = lower value.
Assay [14] can be described thus: inhibitors of the yeast RAM network, pilot screen, dse1pr::URA3 reporter, 5-FOA selection (AID 869;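 active means inhibition over a set limit, the all-compound mean plus 3 SD, in both replicate runs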;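 further: 0% = DMSO wells with no growth and 100% = 10 µM 1-NA-PP1 with full growth; RAM network block rescues cells from 5-FOA so hits raise OD615 growth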). The note with it: S. cerevisiae dse1pr::URA3 5-FOA growth, OD615, 2 d; at 10 µM; stronger effect = higher value; strain carries analog-sensitive mutant Cbk1 kinase.
A short description of assay [15]: RAM signaling pathway blockade in yeast – S. cerevisiae, Pdr1DBD-CYC8 efflux-inhibited sensitized strain, primary screen (AID 1298;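 active means RAM network inhibition above 8.4% in each of two replicates, 3 SD over the compound average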;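 further: 0% = DMSO untreated cells without growth and 100% = 10 µM 1-NA-PP1 full growth; higher means more yeast growth rescued from 5-FOA killing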). The note with it: S. cerevisiae cbk1-as DSE1-URA3 strain, 5-FOA growth OD615, 2 d; at 50 µM; stronger effect = higher value.
[16] abbreviates: H69AR cells + 2 uM doxorubicin, measured here: viability with 2 uM doxorubicin, stronger effect = lower value.
[17] abbreviates: H69AR cells, compound alone cytotoxicity.

Records with an inconclusive call do not appear. Calls of active or inactive are those of the source.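 How the source made its calls, unless noted: active means cell viability at or below a set limit in both duplicate runs, the limit being the all-compound median minus 4 SD (cut at about 23% in these data, passing the limit was not always enough); inconclusive means no clear call, values can overlap the other calls; inactive means the rest.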

Sequence of Receptor tyrosine-protein kinase erbB-2 (Homo sapiens) (P04626 whole entry, looked up): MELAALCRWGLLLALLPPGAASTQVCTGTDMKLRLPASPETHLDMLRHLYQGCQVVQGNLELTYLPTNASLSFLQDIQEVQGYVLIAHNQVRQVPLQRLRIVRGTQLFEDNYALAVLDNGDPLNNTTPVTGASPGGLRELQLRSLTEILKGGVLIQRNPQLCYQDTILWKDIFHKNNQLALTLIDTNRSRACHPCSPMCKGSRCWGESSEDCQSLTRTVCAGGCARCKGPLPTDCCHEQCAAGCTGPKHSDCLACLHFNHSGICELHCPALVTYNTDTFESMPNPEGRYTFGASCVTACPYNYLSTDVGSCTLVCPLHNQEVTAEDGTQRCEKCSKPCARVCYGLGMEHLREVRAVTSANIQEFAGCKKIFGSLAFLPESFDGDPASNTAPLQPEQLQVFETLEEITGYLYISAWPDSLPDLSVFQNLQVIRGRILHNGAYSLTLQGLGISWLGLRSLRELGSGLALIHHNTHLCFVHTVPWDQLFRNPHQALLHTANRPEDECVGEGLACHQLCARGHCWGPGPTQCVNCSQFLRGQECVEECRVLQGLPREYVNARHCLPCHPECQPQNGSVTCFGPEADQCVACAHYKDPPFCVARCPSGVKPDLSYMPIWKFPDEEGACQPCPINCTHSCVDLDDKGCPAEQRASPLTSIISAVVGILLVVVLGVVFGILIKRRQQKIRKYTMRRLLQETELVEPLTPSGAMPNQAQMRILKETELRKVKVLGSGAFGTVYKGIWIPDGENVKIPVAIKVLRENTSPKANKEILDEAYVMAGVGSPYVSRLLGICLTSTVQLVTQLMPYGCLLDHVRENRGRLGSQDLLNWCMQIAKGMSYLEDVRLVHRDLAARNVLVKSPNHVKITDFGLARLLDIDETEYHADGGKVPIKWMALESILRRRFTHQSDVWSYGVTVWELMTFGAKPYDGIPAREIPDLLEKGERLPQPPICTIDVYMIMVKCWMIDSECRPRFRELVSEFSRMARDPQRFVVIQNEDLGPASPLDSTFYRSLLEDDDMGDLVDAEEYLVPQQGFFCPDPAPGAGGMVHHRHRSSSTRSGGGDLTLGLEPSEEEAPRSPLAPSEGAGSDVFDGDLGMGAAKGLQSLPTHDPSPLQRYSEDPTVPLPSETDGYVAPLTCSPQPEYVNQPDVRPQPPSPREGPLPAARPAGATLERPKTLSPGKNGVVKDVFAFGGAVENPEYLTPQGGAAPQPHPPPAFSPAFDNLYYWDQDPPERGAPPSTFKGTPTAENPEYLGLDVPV

Regarding `Cc1cc(OCC(=O)NCCO)cc(C)c1Cl`, the viability in [1] is 99%; in [3] it was 99% (inactive); in assay [4], 76% (inactive); in [5], 96.4% (inactive); in [6] (setting [16]) it was 87.6%; in assay [6] (setting [17]) it was 96.4%. In addition, the viability in [12] was 99.1% (inactive); in [13] it was 99.6% (inactive). In addition, the Her2 level in assay [2] was 120% (inactive). Also, the differential viability (reversal) in assay [6] (H69AR cells + 2 uM doxorubicin) is 8.84% (inactive). Moreover, the inhibition was 1.56% (inactive) in assay [7], -1.67% (inactive) in [8] and 1.37% (inactive) in assay [14]. The growth inhibition in [9] was -15% (inactive); in [10], 0.385% (inactive). The viability increase in [11] was -0.21% (inactive). Also, the RAM network inhibition in [15] was 6.24% (inactive).
For the compound `CCc1cccc(NC(=O)Cn2cc3c(n2)CCCC3)c1`, the viability in [1] is 105%; in assay [3], 105% (inactive); in assay [4], 89.8% (inactive); in assay [5] it was 94.8% (inactive); in [6] (setting [16]), 90.3%; in assay [6] (setting [17]) it was 94.8%. For the same compound, the viability in [12] is 96.6% (inactive); in [13] it was 97.2% (inactive). Besides, the Her2 level in assay [2] is 95.5% (inactive). The differential viability (reversal) in [6] (H69AR cells + 2 uM doxorubicin) was 4.52% (inactive). Further, the inhibition in assay [7] is -4.53% (inactive); in [8] it was -3.11% (inactive); in assay [14], 1.69% (inactive). Further, the growth inhibition in assay [9] was -17.8% (inactive); in assay [10], -2.27% (inactive). For the same compound, in [11], the viability increase is -1.41% (inactive). In [15], the RAM network inhibition is 0.42% (inactive).
For the compound `CCC(C)OC(=O)C1=C(C)NC2=C(C(=O)C(C(=O)OC)C(C)C2)C1c1ccc(N(C)C)cc1` (stereo not given), the viability is 94.5% in assay [1]; 94.5% (inactive) in assay [3]; 110% (inactive) in [4]; 95.8% (inactive) in assay [5]; 91.5% in assay [6] (setting [16]); 95.8% in [6] (setting [17]). The results for the viability in assay [12] and in assay [13] were 86% (inactive) and 75.7% (inactive), respectively. The Her2 level in assay [2] is 108% (inactive). The differential viability (reversal) in [6] (H69AR cells + 2 uM doxorubicin) is 4.35% (inactive). The inhibition was -2.11% (inactive) in [7], -5.09% (inactive) in assay [8] and 1.46% (inactive) in assay [14]. Further, the values for the growth inhibition in [9] and in [10] were -3.15% (inactive) and -7.23% (inactive), respectively. Besides, in assay [11], the viability increase is -0.39% (inactive). Also, the RAM network inhibition in [15] was 8.17% (inactive).
Take `CCCCOCCCNC(=O)COc1ccccc1`: the viability in assay [1] is 103%; in assay [3], 103% (inactive); in assay [4], 102% (inactive); in assay [5], 94.1% (inactive); in assay [6] (setting [16]), 96.4%; in assay [6] (setting [17]), 94.1%. Moreover, the viability is 94.5% (inactive) in [12] and 97.5% (inactive) in assay [13]. Also, in [2], the Her2 level was 104% (inactive). Further, in assay [6] (H69AR cells + 2 uM doxorubicin), the differential viability (reversal) is -2.32% (inactive). Moreover, the inhibition is -5.54% (inactive) in assay [7], -2.46% (inactive) in assay [8] and 0.215% (inactive) in [14]. For the same compound, the figures for the growth inhibition in assay [9] and in [10] were -2.82% (inactive) and -5.04% (inactive), respectively. Further, the viability increase in [11] is -1.43% (inactive). Moreover, the RAM network inhibition in assay [15] was -0.62% (inactive).
As for `COc1ccccc1CNC(=O)C1CCC(CNc2c(N3CCOCC3)c(=O)c2=O)CC1` (stereo not given), the viability is 90.5% in [1]; 90.5% (inactive) in [3]; 86.7% (inactive) in assay [4]; 105% (inactive) in [5]; 92.8% in assay [6] (setting [16]); 105% in assay [6] (setting [17]). In addition, the results for the viability in assay [12] and in assay [13] were 101% (inactive) and 104% (inactive), respectively. Further, the Her2 level in assay [2] is 126% (inactive). The differential viability (reversal) in assay [6] (H69AR cells + 2 uM doxorubicin) was 12% (inactive). The inhibition is 1.03% (inactive) in [7], 3% (inactive) in assay [8] and 1.35% (inactive) in assay [14]. For the same compound, the growth inhibition was -3.5% (inactive) in assay [9] and 8.34% (inactive) in assay [10]. Moreover, the viability increase in [11] is 0.11% (inactive). For the same compound, the RAM network inhibition in [15] was 3.53% (inactive).
On to `Cc1cc(NS(=O)(=O)c2ccc(NC(=O)COc3ccccc3C(C)C)cc2)no1`, for which the viability in [1] was 98%; in [3] it was 98% (inactive); in assay [4], 80.9% (inactive); in assay [5], 88.9% (inactive); in assay [6] (setting [16]), 87.6%; in [6] (setting [17]) it was 88.9%. Moreover, the viability in assay [12] is 93.6% (inactive); in assay [13], 83.4% (inactive). In addition, the Her2 level in assay [2] is 90.5% (inactive). Further, the differential viability (reversal) in assay [6] (H69AR cells + 2 uM doxorubicin) is 1.26% (inactive). Besides, the inhibition is -5.2% (inactive) in assay [7], -3.33% (inactive) in [8] and 2.17% (inactive) in assay [14]. Also, the growth inhibition in assay [9] is -12% (inactive); in assay [10] it was -18.1% (inactive). Also, the viability increase in assay [11] is -1.38% (inactive). The RAM network inhibition in [15] is 4.16% (inactive).
On to `CCOC(=O)c1ccccc1NC(=O)c1cccnc1`, for which the viability in assay [1] is 83%; in [3], 83% (inactive); in [4], 94.8% (inactive); in assay [5], 96.1% (inactive); in [6] (setting [16]), 94.4%; in [6] (setting [17]), 96.1%. Besides, the results for the viability in [12] and in assay [13] were 104% (inactive) and 102% (inactive), respectively. In addition, the Her2 level in assay [2] was 117% (inactive). Also, the differential viability (reversal) in [6] (H69AR cells + 2 uM doxorubicin) was 1.67% (inactive). The inhibition is 1.95% (inactive) in assay [7], -4.59% (inactive) in assay [8] and 1.57% (inactive) in assay [14]. Moreover, the values for the growth inhibition in assay [9] and in assay [10] were -11.9% (inactive) and -21.3% (inactive), respectively. In assay [11], the viability increase is 0.06% (inactive). The RAM network inhibition in assay [15] is 2.22% (inactive).
As to `CC(C)c1nnc(NC(=O)C2CCCCC2)s1`, the viability in assay [1] is 98.5%; in [3], 98.5% (inactive); in assay [4], 96.5% (inactive); in [5], 99.5% (inactive); in assay [6] (setting [16]), 93.8%; in assay [6] (setting [17]), 99.5%. Further, the viability is 99.7% (inactive) in assay [12] and 97.1% (inactive) in assay [13]. Moreover, in assay [2], the Her2 level is 97% (inactive). In assay [6] (H69AR cells + 2 uM doxorubicin), the differential viability (reversal) was 5.75% (inactive). The inhibition was -4.13% (inactive) in [7], 0.83% (inactive) in [8] and -0.59% (inactive) in assay [14]. In addition, the growth inhibition in assay [9] is -3.55% (inactive); in [10], 0.755% (inactive). In assay [11], the viability increase was -0.65% (inactive). The RAM network inhibition in assay [15] is -2.03% (inactive).
On to `O=C(CSc1ncnc2nc[nH]c12)c1ccc(Cl)cc1`, for which the viability in assay [1] is 76%; in [3], 76% (inactive); in assay [4] it was 63% (inactive); in assay [5], 91.1% (inactive); in [6] (setting [16]) it was 99.7%; in [6] (setting [17]), 91.1%. For the same compound, the viability in assay [12] was 39.8% (inactive); in assay [13], 37.7% (inactive). The Her2 level in [2] is 98% (inactive). In addition, the differential viability (reversal) in assay [6] (H69AR cells + 2 uM doxorubicin) was -8.57% (inactive). Besides, the inhibition in assay [7] was -3.47% (inactive); in assay [8] it was 2.13% (inactive); in [14], 1.29% (inactive). In addition, the growth inhibition in assay [9] is 1.02% (inactive); in assay [10], 11.4% (inactive). Moreover, in assay [11], the viability increase was -1.43% (inactive). The RAM network inhibition in [15] is 5.06% (inactive).
In the case of `NC(=O)CN1C(=O)C(O)(CC(=O)c2ccccc2O)c2ccccc21` (stereo not given), the viability was 92.5% in [1]; 92.5% (inactive) in assay [3]; 92.1% (inactive) in assay [4]; 91.8% (inactive) in [5]; 97% in assay [6] (setting [16]); 91.8% in [6] (setting [17]). The figures for the viability in assay [12] and in assay [13] were 94.8% (inactive) and 93.9% (inactive), respectively. For the same compound, the Her2 level in assay [2] was 95.5% (inactive). The differential viability (reversal) in [6] (H69AR cells + 2 uM doxorubicin) is -5.2% (inactive). The values for the inhibition in assay [7], in [8] and in [14] were -2.67% (inactive), -1.17% (inactive) and 1.52% (inactive), respectively. The figures for the growth inhibition in [9] and in assay [10] were 1.61% (inactive) and -10.4% (inactive), respectively. The viability increase in assay [11] is -2.93% (inactive). For the same compound, in assay [15], the RAM network inhibition was 2.98% (inactive).

The values above are taken from PubChem BioAssay.
